Laboratory results taken from ChEMBL document CHEMBL4888484, “Replenishing the malaria drug discovery pipeline: Screening and hit evaluation of the MMV Hit Generation Library 1 (HGL1) against asexual blood stage Plasmodium falciparum ,using a nano luciferase reporter read-out” (2022).
Hit rate of the full screen: of about 4,800 compounds, about 410 (8.5%) showed an effect of 50% or more. What follows is part of a selection rich in strong results, with near analogues and random picks from the rest.

These compounds were tested on Plasmodium falciparum (assay: Confirmatory screen in NF54 pLDH assay, in single point, at 2uM, 72h). Settings: timepoint 72 hour.
Assay type: functional, Erythrocyte

| Compound | % Inhibition [%] |
| --- | --- |
| O=C(C[C@H]1CCOC1)Nc1cc2ccc(Br)cn2n1 | 11 |
| Cc1nn(-c2ccccn2)c(O)c1C(c1ccccc1)c1c(C)nn(-c2ccccn2)c1O | 86 |
| O=c1c2cc(F)c(F)cc2ncn1C[C@@H](O)CC1CCCC1 | 9 |
| COc1ccc(-c2nccn3cc(C(=O)NCCc4ccncc4)nc23)cc1 | 5 |
| CS(=O)(=O)N1CCC(C(=O)Nc2c(C(N)=O)sc3nc(C(F)F)cc(C4CC4)c23)CC1 | 5 |
| Clc1cc(CNCCc2ccccc2)ccc1OCc1ccccc1 | 3 |
| Cc1cc(Cl)ccc1S(=O)(=O)N1CCc2nnc([C@H]3CCN(C(C)C)C3)n2CC1 | 10 |
| CCN(CC)C(=O)c1cnc2snc(C)c2c1N1CCC(C(=O)Nc2c(C)cc(C)cc2C)CC1 | 34 |
| O=C(Nc1cnc2ccccc2c1)c1ccccc1C(=O)c1ccc(F)cc1 | 94 |
| Cc1cccc(N2C(=O)C3CC3C2=O)c1 (centres undefined) | 8 |
| C[C@H](N)c1ccc(Nc2ncc3cc(-c4ccncc4)ccc3n2)cc1 | 101 |
| Cn1ccc(C(=O)Nc2ccc(-c3ccccc3)cn2)cc1=O | -11 |
| Cc1nsc2ncn(C[C@H](O)COCc3ccco3)c(=O)c12 | 8 |
| N#Cc1cc(N2CCc3ccccc3C2)nc2ccccc12 | 8 |
| Cc1nc(-c2ccc3[nH]c(=O)[nH]c3c2)cs1 | 9 |
| Cc1ccc(O)c(CNc2ccc3c(c2)OCC3(C)C)n1 | -19 |
| COc1ccc(C2=NC3=S(N2c2ccccc2)N(C(C)=O)C(C(Cl)(Cl)Cl)N3c2ccccc2)cc1 (centres undefined) | 13 |
| CNC[C@H]1CCCN1C(=O)c1ccc(-c2noc(C(F)(F)F)n2)cc1 | 12 |
| Cc1ccc(CN2C(=O)NC3(CCCCC3C)C2=O)c(OCC2CCOC2)c1 (centres undefined) | 6 |
| COc1cccc(-c2cc3c(N4CCN(c5ccccn5)CC4)nccn3n2)c1 | 4 |
| Cc1ccc(C(=O)C[n+]2cc(-c3ccc(-c4ccccc4)cc3)n(C)c2N)cc1 | 4 |
| O=S(=O)(NC1CC(c2ccc(F)c(Cl)c2)C1)C1CC1 (centres undefined) | 7 |
| CN(Cc1ccn(C)n1)C(=O)c1cc(S(=O)(=O)N(C)C)c(Cl)cc1Cl | 8 |

| Compound | % Inhibition [%] |
| --- | --- |
| COC(=O)c1ccc(Nc2nc(C)c3nc(C)n(-c4ccc(C(=O)OC)cc4)c3n2)cc1 | 3 |
| Clc1cccc(-c2c[nH]c([C@@H]3COCCN3C3CCOCC3)n2)c1 | -16 |
| O=C(C[C@H](NCCO)C(=O)O)c1ccc2c(c1)CCCC2 | 2 |
| CCn1cc(Cl)c(-c2nnc(-c3cccs3)o2)n1 | 0 |
| COc1cc(C(=O)Nc2ccc3sc(NC(=O)c4cc(OC)c(OC)c(OC)c4)nc3n2)cc(OC)c1OC | 67 |
| CC[C@](O)(C(=O)N(C)Cc1ncon1)c1cccc(Cl)c1 | -13 |
| CCCOc1cc(=O)c(C(=O)N2CCCC2)nn1-c1ccc(C)cc1 | 0 |
| CS(=O)(=O)N1CC[C@H](CC(=O)N2CCN(c3ccc(F)cc3)CC2)C1 | -21 |
| O=C(CN1CCC[C@H]1C1CCCC1)NCC1CCCCC1 | 61 |
| Cc1ccc(Nc2c(-c3cc4ccccc4cc3O)nc3ncccn23)cc1 | 6 |
| Cc1ccc(-c2ccc(CN(CC(=O)NCC(=O)O)C(C)C)s2)cc1 | 13 |
| O=C1OCc2cc(NC(=O)[C@@H]3COc4ccccc4O3)ccc21 | 10 |
| Cc1cccc(NC(=O)N2CCCCCC2)n1 | 6 |
| N#CC1CCC(Nc2cnn(-c3ccncc3)c2)CC1 (centres undefined) | 11 |
| O=C(NCCc1cccnc1)OCC(F)(F)F | -19 |
| O=C(C[C@@H]1NC(=O)c2ccccc2NC1=O)NCc1ccc(Cl)cc1Cl | -6 |
| Cc1ccccc1C(=O)Cc1ncc[nH]1 | 53 |
| COc1ccnc(CN2CC[C@](C)(O)[C@H](O)C2)c1 | 6 |
| O=C(Nc1ccccc1Cl)Nc1cccc2c(-c3ccccc3)c(C(=O)N3CCOCC3)[nH]c12 | 12 |
| Nc1nc(N2CCN(c3ccc(F)c(Cl)c3)CC2)cc([C@H]2C[C@@H](N)C2)n1 | 34 |
| COc1ccc2nc(O)c(C(=O)Nc3ccc4c(c3F)CCNC4)cc2c1 | 101 |
| CCOC(=O)C(C)NC(=O)C(C)NC(=O)c1ccc(F)c(C#N)c1 (centres undefined) | 7 |
| CCNS(=O)(=O)c1cc(C)ccc1C | 8 |

| Compound | % Inhibition [%] |
| --- | --- |
| c1ccc(Oc2ccnc(NCC34COCCN3CCOC4)n2)cc1 | -13 |
| Cc1ccc(-c2ccnc3c(C(=O)N4CCOCC4)cnn23)cc1C | 2 |
| CCn1nccc1CNc1ccc(F)cc1F | 2 |
| O=S(=O)(Cc1cc(Cl)cc(Cl)c1)NCCCCn1ccnc1 | -11 |
| O=C1CN(C(=O)C2CC2c2ccccc2C(F)(F)F)CCN1 (centres undefined) | -4 |
| Cc1cc(OCc2ccc(C(=O)Nc3ncn(Cc4c(F)cccc4Cl)n3)o2)ccc1Cl | 0 |
| N#Cc1nccnc1NCCCCN1C(=O)c2ccccc2C1=O | -14 |
| CN1CCN(c2c(F)cc3c(=O)c(C(=O)O)cn(-c4ccc(OC5CC6CCC5(C)C6(C)C)c(F)c4)c3c2F)CC1 (centres undefined) | -4 |
| COc1cc(NC(=O)Cn2c(=O)n(C)c(=O)c3c2c(-c2ccccc2)cn3C)cc(OC)c1OC | -8 |
| CCC(=O)OC1(C#CCOc2ccc(OC)cc2)CCN(C)CC1 | 9 |
| Nc1ncncc1C(=O)NCCc1c[nH]c2ccc(F)cc12 | 6 |
| O=c1cc(N2CCN(C3CCCC3)CC2)cnn1Cc1ccccc1 | -19 |
| Cc1nnc(Cn2nnc(C(=O)NCC3(CC(C)C)CCC3)c2C)o1 | -24 |
| CCC(C)(C)N(C)C(=O)c1ccccc1Cl | -1 |
| CCOc1ccc(-[n+]2cc(-c3ccccc3)n3c2CCC3)cc1 | 70 |
| CCc1nc(C(=O)N2C[C@@H]3CCCN(C(=O)c4coc(CC)n4)[C@@H]3C2)co1 | 0 |
| CCN1c2cc(C(=O)NCc3ccccc3)ccc2C(=O)N2CCCC[C@H]21 | 7 |
| O=C(Cc1c[nH]c2ccccc12)NC1(C(=O)NC2CCCC2)CCCCC1 | 8 |
| CCCN1C(=O)c2ccccc2N2C(=O)CC[C@@]12C(=O)Nc1ccccc1 | 97 |
| Cc1cc(=O)n2ncc(C(=O)Nc3ccc(F)cc3F)c2[nH]1 | 10 |
| COc1cc(OC)nc(-n2nc(C)cc2C(=O)Nc2ccc(Cl)cc2)n1 | 18 |
| O=C(c1cc2ccccc2[nH]1)N1CCc2sc(Cl)cc2C1 | 5 |
| Cc1cc([C@H](Nc2ccccn2)c2cccnc2)c(NC(=O)c2ccccc2)s1 | 4 |
